Test results taken from the supplement of paper PMC11732987, “Enantioselective OTUD7B fragment discovery through chemoproteomics screening and high-throughput optimisation” (Communications Chemistry, 2025).

Experiments:
Assay in all cases: log2 ratio of Biotin-Ahx-Ub-VS probe labelling (fragment/DMSO); higher = less target engagement (more negative = stronger competition), active = hit call of the paper (q ≤ 0.05, log2 ratio ≤ -1)
Conditions in all cases: compound concentration: 200 uM; treatment time: 3 h
USP16 = USP16 (UniProt Q9Y5T5)
Sequence of USP16 (Q9Y5T5 whole entry, looked up, the tested form may be a part): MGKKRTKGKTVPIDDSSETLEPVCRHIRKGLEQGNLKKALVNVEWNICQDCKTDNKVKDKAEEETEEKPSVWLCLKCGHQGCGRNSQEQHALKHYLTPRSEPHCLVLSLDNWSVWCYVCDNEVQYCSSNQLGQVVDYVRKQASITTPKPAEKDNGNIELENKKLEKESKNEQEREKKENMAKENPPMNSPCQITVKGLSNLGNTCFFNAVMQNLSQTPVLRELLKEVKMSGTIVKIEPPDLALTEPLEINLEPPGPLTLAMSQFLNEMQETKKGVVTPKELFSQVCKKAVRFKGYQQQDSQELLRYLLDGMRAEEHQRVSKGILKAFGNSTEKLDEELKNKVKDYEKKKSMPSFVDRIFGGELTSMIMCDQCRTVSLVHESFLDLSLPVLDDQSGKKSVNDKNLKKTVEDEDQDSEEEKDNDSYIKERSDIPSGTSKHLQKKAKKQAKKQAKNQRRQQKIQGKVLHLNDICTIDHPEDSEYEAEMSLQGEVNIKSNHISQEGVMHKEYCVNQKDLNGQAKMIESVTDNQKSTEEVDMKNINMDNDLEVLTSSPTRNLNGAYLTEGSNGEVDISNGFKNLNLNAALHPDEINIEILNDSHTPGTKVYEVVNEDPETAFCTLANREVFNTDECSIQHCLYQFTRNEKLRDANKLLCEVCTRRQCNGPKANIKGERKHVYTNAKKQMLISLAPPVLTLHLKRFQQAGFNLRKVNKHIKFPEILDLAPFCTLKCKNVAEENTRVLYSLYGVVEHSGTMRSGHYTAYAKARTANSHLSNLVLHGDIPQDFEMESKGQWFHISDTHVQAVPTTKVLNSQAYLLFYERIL
In short: (§1)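 Global-median-normalised Spectronaut label-free quantities were compared by unpaired t-test, and values are average log2 ratios of fragment over vehicle. Only proteins with ≥2 unique peptides were used. HEK293T lysate (495 µg per sample) was treated in triplicate with fragment at 200 µM or vehicle for 3 h and then with Biotin-Ahx-Ub-VS at 0.5 µM final for 1 h. Labelled DUBs were then NeutrAvidin-enriched, digested with LysC and trypsin, and run by diaPASEF LC-MS/MS.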

USP19 = target: T1, USP19 (UniProt O94966)
T1 sequence (whole entry): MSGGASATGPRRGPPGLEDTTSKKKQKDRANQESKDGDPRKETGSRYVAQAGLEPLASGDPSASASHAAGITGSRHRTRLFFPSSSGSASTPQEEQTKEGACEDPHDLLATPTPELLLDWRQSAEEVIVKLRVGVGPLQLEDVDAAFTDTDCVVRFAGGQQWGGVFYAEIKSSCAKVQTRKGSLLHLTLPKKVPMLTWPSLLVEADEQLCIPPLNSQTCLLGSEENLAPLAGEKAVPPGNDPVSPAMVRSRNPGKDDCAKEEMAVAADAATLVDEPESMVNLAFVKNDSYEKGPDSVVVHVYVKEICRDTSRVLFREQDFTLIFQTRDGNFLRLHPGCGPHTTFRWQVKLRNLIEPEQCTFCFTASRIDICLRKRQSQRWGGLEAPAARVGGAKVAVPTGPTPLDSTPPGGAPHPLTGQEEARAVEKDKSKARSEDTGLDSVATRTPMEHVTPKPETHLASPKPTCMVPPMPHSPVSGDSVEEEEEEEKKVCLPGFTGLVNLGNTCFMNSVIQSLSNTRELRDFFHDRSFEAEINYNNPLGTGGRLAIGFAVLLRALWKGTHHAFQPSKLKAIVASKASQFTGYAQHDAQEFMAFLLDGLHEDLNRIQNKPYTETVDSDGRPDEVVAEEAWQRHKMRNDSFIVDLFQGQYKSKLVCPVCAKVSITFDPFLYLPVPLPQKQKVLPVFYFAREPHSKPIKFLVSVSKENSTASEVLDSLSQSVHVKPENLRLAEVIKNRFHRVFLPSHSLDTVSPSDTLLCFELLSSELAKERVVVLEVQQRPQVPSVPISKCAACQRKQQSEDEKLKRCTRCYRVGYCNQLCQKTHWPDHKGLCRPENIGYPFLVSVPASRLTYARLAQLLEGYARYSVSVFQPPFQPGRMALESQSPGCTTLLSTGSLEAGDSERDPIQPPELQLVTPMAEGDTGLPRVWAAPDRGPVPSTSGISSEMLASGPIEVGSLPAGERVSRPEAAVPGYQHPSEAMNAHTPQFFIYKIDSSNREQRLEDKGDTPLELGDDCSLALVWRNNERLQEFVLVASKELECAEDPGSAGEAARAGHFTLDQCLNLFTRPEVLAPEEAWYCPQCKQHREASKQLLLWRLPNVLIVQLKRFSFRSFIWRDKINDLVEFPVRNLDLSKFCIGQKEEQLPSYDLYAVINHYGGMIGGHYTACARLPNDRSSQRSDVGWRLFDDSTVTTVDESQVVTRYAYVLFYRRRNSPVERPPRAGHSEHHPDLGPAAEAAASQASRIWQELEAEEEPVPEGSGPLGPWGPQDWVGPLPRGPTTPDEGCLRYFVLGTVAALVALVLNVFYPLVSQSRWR
In short: as §1

USP24 = USP24 (UniProt Q9UPU5)
Sequence of USP24 (Q9UPU5 whole entry): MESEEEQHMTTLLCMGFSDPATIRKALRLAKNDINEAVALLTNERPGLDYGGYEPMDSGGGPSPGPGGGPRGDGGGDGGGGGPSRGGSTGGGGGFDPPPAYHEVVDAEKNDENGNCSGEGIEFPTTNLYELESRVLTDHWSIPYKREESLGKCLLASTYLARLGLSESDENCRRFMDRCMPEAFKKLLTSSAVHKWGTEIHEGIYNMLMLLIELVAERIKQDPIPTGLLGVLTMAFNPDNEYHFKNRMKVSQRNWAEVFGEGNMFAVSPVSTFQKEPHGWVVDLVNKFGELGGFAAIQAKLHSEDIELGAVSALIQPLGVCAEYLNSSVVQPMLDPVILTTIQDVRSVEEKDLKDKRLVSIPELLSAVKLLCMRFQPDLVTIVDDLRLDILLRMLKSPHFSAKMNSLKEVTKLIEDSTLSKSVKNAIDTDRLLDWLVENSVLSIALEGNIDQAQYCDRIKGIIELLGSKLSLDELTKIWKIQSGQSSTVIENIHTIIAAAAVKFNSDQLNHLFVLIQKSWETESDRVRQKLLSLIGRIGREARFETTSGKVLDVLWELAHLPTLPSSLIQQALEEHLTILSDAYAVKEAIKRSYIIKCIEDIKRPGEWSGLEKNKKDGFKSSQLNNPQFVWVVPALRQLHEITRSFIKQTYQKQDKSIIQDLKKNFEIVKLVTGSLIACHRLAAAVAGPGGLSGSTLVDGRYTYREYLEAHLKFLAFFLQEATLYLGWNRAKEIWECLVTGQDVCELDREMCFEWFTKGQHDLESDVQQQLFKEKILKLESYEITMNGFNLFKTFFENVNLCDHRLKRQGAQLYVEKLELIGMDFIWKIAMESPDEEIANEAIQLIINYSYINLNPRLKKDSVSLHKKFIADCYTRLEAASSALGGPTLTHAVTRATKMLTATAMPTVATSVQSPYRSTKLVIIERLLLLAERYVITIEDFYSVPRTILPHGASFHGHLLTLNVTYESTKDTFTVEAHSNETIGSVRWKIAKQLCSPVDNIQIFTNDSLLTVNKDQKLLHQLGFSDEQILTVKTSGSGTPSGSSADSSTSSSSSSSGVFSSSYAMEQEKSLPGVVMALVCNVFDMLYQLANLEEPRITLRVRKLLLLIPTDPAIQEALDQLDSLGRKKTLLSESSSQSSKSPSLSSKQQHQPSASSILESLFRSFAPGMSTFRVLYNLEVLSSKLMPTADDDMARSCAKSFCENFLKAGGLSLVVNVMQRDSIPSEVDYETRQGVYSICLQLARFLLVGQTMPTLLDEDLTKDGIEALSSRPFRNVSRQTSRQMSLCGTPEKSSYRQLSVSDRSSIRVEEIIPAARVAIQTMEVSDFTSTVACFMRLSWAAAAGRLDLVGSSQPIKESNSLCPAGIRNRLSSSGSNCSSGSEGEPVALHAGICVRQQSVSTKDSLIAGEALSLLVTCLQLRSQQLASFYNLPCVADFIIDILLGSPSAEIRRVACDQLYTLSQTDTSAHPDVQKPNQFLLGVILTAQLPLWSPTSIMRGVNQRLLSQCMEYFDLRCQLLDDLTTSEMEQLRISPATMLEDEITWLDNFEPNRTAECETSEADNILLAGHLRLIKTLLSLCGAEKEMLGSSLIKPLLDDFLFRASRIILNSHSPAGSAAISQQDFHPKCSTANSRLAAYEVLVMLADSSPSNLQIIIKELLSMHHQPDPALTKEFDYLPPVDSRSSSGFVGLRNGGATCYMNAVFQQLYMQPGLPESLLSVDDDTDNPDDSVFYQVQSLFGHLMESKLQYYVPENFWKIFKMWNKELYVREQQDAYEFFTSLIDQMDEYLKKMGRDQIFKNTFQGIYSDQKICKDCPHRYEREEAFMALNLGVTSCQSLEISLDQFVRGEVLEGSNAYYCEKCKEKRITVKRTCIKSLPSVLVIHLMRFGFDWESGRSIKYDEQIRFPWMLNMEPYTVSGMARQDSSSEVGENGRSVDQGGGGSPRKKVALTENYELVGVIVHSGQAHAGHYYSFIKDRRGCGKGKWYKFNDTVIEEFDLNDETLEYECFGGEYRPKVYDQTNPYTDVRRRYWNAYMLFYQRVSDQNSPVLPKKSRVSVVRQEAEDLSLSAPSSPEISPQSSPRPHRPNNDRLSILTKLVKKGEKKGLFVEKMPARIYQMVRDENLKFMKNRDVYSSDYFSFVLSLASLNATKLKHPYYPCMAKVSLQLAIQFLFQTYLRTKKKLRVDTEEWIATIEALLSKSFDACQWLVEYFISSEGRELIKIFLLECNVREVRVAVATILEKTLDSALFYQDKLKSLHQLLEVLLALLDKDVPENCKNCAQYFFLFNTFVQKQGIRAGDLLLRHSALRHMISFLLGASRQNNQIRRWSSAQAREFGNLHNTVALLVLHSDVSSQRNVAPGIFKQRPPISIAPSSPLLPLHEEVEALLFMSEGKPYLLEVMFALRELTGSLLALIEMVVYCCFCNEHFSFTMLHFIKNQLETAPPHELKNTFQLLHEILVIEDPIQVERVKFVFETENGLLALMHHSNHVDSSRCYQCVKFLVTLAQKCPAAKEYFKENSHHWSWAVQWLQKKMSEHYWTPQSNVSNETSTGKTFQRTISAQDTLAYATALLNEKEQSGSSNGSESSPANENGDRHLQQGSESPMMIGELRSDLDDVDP
In short: as §1

USP25 = target: T2, USP25 (UniProt Q9UHP3)
T2 sequence (whole entry): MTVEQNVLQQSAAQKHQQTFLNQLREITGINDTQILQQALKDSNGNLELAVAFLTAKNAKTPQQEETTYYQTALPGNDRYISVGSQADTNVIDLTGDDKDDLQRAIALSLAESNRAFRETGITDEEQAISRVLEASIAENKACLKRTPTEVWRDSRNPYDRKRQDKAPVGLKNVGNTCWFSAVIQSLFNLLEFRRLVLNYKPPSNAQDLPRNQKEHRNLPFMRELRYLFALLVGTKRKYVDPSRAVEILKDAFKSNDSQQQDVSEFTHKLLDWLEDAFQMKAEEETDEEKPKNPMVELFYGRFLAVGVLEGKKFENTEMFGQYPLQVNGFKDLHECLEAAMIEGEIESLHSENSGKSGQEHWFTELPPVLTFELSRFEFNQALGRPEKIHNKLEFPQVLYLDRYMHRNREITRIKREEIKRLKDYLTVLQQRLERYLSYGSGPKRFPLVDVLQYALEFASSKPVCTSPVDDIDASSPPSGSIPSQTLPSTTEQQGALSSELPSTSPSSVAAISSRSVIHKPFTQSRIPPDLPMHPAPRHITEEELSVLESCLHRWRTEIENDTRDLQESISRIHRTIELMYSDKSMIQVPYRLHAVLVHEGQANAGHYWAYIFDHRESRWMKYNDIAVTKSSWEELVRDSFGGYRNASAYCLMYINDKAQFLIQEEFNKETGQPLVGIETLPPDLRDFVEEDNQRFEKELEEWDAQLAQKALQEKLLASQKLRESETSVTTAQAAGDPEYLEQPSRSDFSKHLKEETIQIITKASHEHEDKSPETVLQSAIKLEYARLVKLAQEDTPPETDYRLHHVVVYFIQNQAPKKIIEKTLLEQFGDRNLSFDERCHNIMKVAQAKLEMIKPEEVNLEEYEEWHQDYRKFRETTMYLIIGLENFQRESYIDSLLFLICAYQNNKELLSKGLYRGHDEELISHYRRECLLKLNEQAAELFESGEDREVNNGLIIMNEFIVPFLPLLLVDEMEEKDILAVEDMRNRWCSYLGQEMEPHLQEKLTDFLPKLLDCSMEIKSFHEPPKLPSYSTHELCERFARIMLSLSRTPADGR
In short: as §1

USP28 = target: T3, USP28 (UniProt Q96RU2)
T3 sequence (whole entry): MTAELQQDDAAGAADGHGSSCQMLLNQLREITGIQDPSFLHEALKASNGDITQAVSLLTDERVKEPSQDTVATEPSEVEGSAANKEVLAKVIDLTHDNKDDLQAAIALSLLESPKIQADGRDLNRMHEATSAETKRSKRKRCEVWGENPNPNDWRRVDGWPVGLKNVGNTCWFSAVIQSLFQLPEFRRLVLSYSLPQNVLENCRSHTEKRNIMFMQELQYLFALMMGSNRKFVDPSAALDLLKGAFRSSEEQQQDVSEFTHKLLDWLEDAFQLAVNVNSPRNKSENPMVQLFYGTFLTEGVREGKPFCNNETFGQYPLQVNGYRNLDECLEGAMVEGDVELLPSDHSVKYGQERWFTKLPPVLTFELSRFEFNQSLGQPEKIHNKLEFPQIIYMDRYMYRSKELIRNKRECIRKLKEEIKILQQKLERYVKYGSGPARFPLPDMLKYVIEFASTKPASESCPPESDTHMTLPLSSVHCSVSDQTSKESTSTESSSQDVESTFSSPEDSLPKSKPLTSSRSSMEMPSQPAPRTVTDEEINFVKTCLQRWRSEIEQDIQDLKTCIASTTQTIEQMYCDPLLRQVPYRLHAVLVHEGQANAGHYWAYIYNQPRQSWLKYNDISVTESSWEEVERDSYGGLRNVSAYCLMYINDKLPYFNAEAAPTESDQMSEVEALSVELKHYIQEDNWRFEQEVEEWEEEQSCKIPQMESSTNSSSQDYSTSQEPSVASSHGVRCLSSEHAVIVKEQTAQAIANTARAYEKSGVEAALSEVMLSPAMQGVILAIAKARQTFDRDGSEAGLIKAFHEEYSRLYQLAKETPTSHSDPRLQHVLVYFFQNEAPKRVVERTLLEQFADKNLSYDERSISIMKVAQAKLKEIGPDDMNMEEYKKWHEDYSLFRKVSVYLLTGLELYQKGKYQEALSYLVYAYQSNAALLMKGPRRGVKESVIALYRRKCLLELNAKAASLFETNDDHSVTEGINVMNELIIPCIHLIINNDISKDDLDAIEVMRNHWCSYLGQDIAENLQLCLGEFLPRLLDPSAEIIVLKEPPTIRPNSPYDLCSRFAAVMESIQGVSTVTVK
In short: as §1

Measured: log2 ratio of Biotin-Ahx-Ub-VS probe labelling

CC(=O)C1CCCCN1C(=O)CCl (stereo not given)
inactive: USP16 -0.109 | USP19 -0.14 | USP24 0.0726 | USP25 0.106 | USP28 -0.2
